Measured values published in PubChem BioAssay (Tox21).
Inconclusive results are not listed. Activity calls are given as the source filed them. Unless noted, calls come from the whole dose curve.

How the values were obtained:
[1] = qHTS assay to identify small molecule antagonists of the estrogen receptor beta (ER-beta) signaling pathway - cell viability counter screen (AID 1259382; active = well fitted curve in the direction sought with a large enough effect in the repeat runs; an effect the other way counts as inactive or inconclusive;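 note: HEK293T cells carrying ER-beta-UAS-bla reporter stimulated with estradiol; nearly all actives have a fitted effect of over 55% in size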); details: ER-beta-UAS-bla HEK293T viability, CellTiter-Glo luminescence, 16 h; series mostly up to 92.4 µM
Method in brief: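 Tox21 10K library tested in qHTS format on ER-beta-bla HEK293T cells stimulated with 1nM E2; 16 hr treatment at 37C. Same-well CellTiter-Glo luminescence served as the cell viability measure.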

[2] = target: Estrogen receptor (Homo sapiens) (UniProt P03372); assay: qHTS assay to identify small molecule agonists of the estrogen receptor alpha (ER-alpha) signaling pathway in the presence of an antagonist (AID 1259383); details: VM7Luc4E2 cells, ERE-luciferase, +ICI-182,780, 22 h; series mostly up to 92.4 µM; note: top concentration of the series differs between compounds; nearly all actives have a fitted effect of over 15% in size
Method in brief: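 In VM7Luc4E2 cells, 4,000 per well, compounds at 15 concentrations were co-incubated 22hr at 37C with 10.0nM final ICI-182,780. Luminescence from the stably transfected 4×ERE-luciferase reporter was recorded 30min after ONE-Glo addition.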

[3] = qHTS assay to identify small molecule agonists or antagonists of the thyroid stimulating hormone receptor (TSHR) signaling pathway - wild type cell line counter screen (AID 1259384); details: HEK293 wild type, cAMP HTRF counter-screen; series mostly up to 92.4 µM
Method in brief: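 Wild-type Hek293 cells, 800/well, 18 h at 37C, then compound with Ro20-1724 for 30 min RT. cAMP by HTRF (cAMP-d2/anti-cAMP cryptate), 1 h RT, fluorescence read. 15 concentrations, triplicates.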

[4] = target: Thyrotropin receptor (Homo sapiens) (UniProt P16473); assay: qHTS assay to identify small molecule antagonists of the thyroid stimulating hormone receptor (TSHR) signaling pathway (AID 1259385); details: TSHR-HEK293 cAMP HTRF, TSH-stimulated antagonist mode; series mostly up to 92.4 µM; note: nearly all actives have a fitted effect of over 20% in size
Method in brief: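 TSHR-HEK293 cells (800/well) plated 18 h, then compounds with Ro20-1724 and TSH at 1.5 ng/mL final, 30 min at room temperature. cAMP quantified by HTRF (cAMP-d2/anti-cAMP-cryptate, 1 h); 15 concentrations in triplicate.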

[5] = qHTS assay to identify small molecule agonists of the estrogen receptor alpha (ER-alpha) signaling pathway in the presence of an antagonist - cell viability counter screen (AID 1259386; active = well fitted curve in the direction sought with a large enough effect in the repeat runs; an effect the other way counts as inactive or inconclusive;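 note: cells exposed to compounds for 22 h at 37 °C before the viability read; nearly all actives have a fitted effect of over 30% in size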); details: VM7Luc4E2 viability, CellTiter-Fluor fluorescence, 22 h; series mostly up to 92.4 µM
Method in brief: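 Fluorescent CellTiter-Fluor viability signal from VM7Luc4E2 cells, with the reagent added during the final hour of a 22hr compound exposure at 37C in the presence of 10.0nM ICI-182,780.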

[6] = target: Progesterone receptor (Homo sapiens) (UniProt P06401); assay: qHTS assay to identify small molecule agonists of the progesterone receptor (PR) signaling pathway (AID 1346784); details: PR-UAS-bla HEK293T, beta-lactamase FRET ratio, 16 h; series mostly up to 92.4 µM; note: nearly all actives have a fitted effect of over 30% in size
Method in brief: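 Agonist mode, quantitative HTS format in a HEK 293T line expressing a UAS-controlled beta-lactamase reporter; 16 hr compound exposure at 37C in 2% charcoal-stripped FBS, then LiveBLAzer B/G FRET fluorescence.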

[7] = target: Progesterone receptor (Homo sapiens) (UniProt P06401); assay: qHTS assay to identify small molecule antagonists of the progesterone receptor (PR) signaling pathway (AID 1346795; active = well fitted inhibition curve with a large enough effect in the signal ratio in the repeat runs, not every such curve was filed as active; the % refers to the signal ratio); details: PR-UAS-bla HEK293T, beta-lactamase FRET ratio, 16 h; series mostly up to 92.4 µM
Method in brief: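 HEK293T PR-UAS-bla reporter cells in charcoal-stripped serum (2%) received compound after a 6 hr settling period, followed by R5020 agonist at 1 nM final; 16 hr incubation preceded the FRET substrate step and fluorescence measurement.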

[8] = qHTS assay to identify small molecule antagonists of the progesterone receptor (PR) signaling pathway - cell viability counter screen (AID 1346798; active = well fitted curve in the direction sought with a large enough effect in the repeat runs; an effect the other way counts as inactive or inconclusive; note: nearly all actives have a fitted effect of over 50% in size); details: PR-UAS-bla HEK293T viability, CellTiter-Glo luminescence, 16 h; series mostly up to 92.4 µM
Method in brief: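 Same-well multiplex: after 16 hr at 37C with compound and R5020 stimulation, HEK293T cells carrying a UAS-bla reporter received LiveBLAzer substrate (2 hr RT), then CellTiter-Glo (30 min RT) for luminescent viability.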

[9] = qHTS assay to identify small molecule agonists of the progesterone receptor (PR) signaling pathway - cell viability counter screen (AID 1346799); details: PR-UAS-bla HEK293T viability, CellTiter-Glo luminescence, 16 h; series mostly up to 92.4 µM; note: nearly all actives have a fitted effect of over 45% in size
Method in brief: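 Counter screen for cytotoxicity: compound-treated PR-UAS-bla HEK293T cells (16 hr, 37C, 5% CO2) were assayed with CellTiter-Glo, luminescence measured after 30 min at room temperature.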

Measured: Potency

Chain of Progesterone receptor (Homo sapiens) (P06401 whole entry, looked up): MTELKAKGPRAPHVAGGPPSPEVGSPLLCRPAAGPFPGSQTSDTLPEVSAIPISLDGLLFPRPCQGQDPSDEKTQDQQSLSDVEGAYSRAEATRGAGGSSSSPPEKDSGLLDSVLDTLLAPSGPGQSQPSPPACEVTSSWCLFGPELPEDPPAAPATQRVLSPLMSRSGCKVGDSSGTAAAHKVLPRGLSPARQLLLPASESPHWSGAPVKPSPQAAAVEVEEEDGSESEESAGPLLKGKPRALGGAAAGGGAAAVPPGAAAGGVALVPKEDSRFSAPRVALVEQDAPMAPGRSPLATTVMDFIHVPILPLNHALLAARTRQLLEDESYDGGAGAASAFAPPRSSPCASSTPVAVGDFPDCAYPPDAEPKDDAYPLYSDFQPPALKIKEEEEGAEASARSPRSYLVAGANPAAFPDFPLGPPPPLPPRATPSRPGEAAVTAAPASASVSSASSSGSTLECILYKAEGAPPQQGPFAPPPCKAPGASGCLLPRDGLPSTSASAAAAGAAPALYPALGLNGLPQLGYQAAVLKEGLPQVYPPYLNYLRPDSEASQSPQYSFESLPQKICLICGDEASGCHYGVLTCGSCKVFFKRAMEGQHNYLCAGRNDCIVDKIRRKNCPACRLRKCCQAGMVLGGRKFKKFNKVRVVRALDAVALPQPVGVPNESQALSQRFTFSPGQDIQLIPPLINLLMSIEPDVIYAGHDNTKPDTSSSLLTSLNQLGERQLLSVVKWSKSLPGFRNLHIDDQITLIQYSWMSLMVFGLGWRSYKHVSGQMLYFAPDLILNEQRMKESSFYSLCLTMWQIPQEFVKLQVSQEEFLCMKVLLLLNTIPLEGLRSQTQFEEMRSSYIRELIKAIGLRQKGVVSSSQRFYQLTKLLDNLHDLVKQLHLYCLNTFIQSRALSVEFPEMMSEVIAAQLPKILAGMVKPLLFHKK
Chain of Thyrotropin receptor (Homo sapiens) (P16473 whole entry, looked up): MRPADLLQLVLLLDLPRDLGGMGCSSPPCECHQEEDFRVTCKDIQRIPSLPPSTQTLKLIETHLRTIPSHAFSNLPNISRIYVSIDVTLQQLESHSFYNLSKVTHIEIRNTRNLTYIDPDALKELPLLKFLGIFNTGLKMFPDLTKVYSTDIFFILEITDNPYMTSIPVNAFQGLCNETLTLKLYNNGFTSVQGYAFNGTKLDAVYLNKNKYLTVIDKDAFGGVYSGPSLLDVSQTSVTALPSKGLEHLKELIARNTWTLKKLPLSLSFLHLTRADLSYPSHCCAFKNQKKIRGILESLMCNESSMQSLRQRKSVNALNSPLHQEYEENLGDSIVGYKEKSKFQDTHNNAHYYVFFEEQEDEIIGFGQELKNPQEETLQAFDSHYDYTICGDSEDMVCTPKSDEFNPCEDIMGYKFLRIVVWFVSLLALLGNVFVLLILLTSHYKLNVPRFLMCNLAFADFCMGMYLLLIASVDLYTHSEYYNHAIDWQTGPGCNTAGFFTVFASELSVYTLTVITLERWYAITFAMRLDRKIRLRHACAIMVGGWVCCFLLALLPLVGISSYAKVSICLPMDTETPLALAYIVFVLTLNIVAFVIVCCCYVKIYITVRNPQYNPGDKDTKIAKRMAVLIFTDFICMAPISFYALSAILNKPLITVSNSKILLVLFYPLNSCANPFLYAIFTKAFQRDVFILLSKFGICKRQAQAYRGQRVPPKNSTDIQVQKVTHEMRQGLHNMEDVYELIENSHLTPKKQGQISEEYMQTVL
Chain of Estrogen receptor (Homo sapiens) (P03372 whole entry, looked up): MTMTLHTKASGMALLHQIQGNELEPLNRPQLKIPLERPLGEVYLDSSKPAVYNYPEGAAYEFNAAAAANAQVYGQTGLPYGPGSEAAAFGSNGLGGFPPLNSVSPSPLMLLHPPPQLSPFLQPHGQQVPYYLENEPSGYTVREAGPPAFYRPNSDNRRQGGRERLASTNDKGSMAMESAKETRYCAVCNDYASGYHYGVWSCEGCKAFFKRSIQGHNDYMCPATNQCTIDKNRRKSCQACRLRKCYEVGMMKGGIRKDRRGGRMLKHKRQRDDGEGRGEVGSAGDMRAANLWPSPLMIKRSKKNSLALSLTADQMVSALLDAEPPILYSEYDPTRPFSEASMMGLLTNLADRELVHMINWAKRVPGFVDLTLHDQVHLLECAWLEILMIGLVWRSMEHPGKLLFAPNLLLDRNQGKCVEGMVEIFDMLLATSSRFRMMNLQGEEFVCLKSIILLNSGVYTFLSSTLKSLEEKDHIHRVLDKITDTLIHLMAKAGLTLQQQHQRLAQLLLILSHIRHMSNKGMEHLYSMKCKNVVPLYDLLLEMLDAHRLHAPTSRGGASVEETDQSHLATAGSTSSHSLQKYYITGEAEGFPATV

O=C(O)c1cc2ccccc2nc1C(=O)O
inactive: all assays above

CCCC(=O)Nc1ccc(OCC(O)CNC(C)C)c(C(C)=O)c1 (stereo not drawn)
inactive: all assays above

O=C(Cn1ccnc1[N+](=O)[O-])NCc1ccccc1
inactive: all assays above

CCCCOCCOC(=O)COc1ccc(Cl)cc1Cl
inactive: all assays above

CCC(C)C(C)=O (stereo not drawn)
inactive: all assays above

CCOCCOCC
inactive: all assays above

CCCSSCCC
not listed: [6]
inactive: all other assays above

CC(C)(CO)C(O)C(=O)NCCCO (stereo not drawn)
not listed: [6]
inactive: all other assays above

CCCC(=O)OC/C=C(\C)CCC=C(C)C
not listed: [6] | [9]
inactive: all other assays above

CCN1CCCC1CN (stereo not drawn)
not listed: [7] | [9]
inactive: all other assays above

CCOC(=O)CC1(C)OCC(C)O1 (stereo not drawn)
not listed: [6]
inactive: all other assays above

CC(=O)Nc1ccc(OC(=O)c2ccccc2OC(C)=O)cc1
not listed: [6]
inactive: all other assays above

CC/C(C)=N\O[Si](C)(O/N=C(\C)CC)O/N=C(\C)CC
not listed: [7]
inactive: all other assays above

Nc1nnnn1-c1ccccc1
not listed: [7]
inactive: all other assays above

C[Si]1(C)O[Si](C)(C)O[Si](C)(C)O[Si](C)(C)O[Si](C)(C)O1
not listed: [7] | [8]
inactive: all other assays above
